Test results as given in paper PMC6212790, “How bacterial xenogeneic silencer rok distinguishes foreign from self DNA in its resident genome”.
Whole data set: some 33,000 sequences, median “e-score” near -0.038, cut for the highest 2% near 0.33. Many of the other results were omitted from the sample, so the highest values are more common in it than they were.

Target: T1, GST-Rok-C97-191 (Bacillus subtilis subsp. subtilis str. …, UniProt O34857 97-191)
T1 sequence: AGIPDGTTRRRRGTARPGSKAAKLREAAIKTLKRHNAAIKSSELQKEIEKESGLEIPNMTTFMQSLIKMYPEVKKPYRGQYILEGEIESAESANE
Experiment: protein binding microarray; Rok is a gene silencer of Bacillus subtilis; high values mean tight binding
Conditions: protein: recombinant; tags: GST (pTH5325, pDEST15-Magic modified); dsDNA, one strand shown
Method in brief: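 Every oligonucleotide joins a 25-mer constant primer to a 35-mer variable part drawn from a de Bruijn sequence of order 10, so each non-palindromic 8-mer appears at least 32 times and each palindromic 8-mer 16 times. The preference for every 8-mer is reported as a unitless, rank-based enrichment score (E-score). This score spans 0.5 for the most favored 8-mer to −0.5 for the most disfavored.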

Sequence | binding signal [E-score]
CTACTAAC | 0.223
ACCCATGC | -0.182
GAGAAATC | 0.0248
GTATAGTA | 0.25
TATTCCCA | 0.217
TACCGGTA | 0.355
AAACTTCA | 0.0505
ATAAACTC | 0.173
AAGTAAAC | 0.116
ATTAACTG | 0.214
GCAATTAC | 0.13
TCGGGCCA | -0.12
CGAAAATA | 0.204
GGCTATCA | -0.0497
TGGAGCCA | -0.182
GGGTAGCA | -0.148
GAATTACA | 0.275
ACAATATA | 0.354
GATTTCAA | 0.0221
ATGAATCA | -0.0987
AAGCTACT | 0.195
ACCAGGAC | -0.0513
AATGACAT | 0.115
ACTGTTGC | 0.119
CCCATTTC | 0.0795

Sequence | binding signal [E-score]
ACAAAACG | -0.11
GTACTAAC | 0.145
AGACTAGA | 0.199
AAAAATGT | 0.129
AAATTACG | 0.273
CAATAAAA | 0.239
GCTATATA | 0.355
CGAGCCTA | -0.0633
CAACGGTA | 0.207
CTAGTTCA | 0.0257
AAGTTGCA | 0.0502
ATACTAAC | 0.103
ATCTACTC | 0.206
CAGTAGAA | 0.426
ACTGGGCT | -0.135
GAACCTAC | 0.198
GTCAGGAC | -0.147
GTTAGTTA | 0.325
CTACTAAG | 0.261
GCAGATAA | 0.127
ATAATACG | 0.344
GATTCTAC | 0.406
ACCTCCCG | -0.064
AATACTCG | 0.0344
CCATATAG | 0.129

Sequence | binding signal [E-score]
AATTTACG | 0.338
ACAGATTA | 0.0434
ATAATTTA | 0.354
ACCGCTAA | 0.13
AAATGGTT | 0.177
TCCGCTCA | -0.118
CGGAGTCC | -0.199
CTAGTTTA | 0.378
AACTAGGT | 0.318
TATACATA | 0.401
AAAGATAA | 0.33
GGGAGCAC | -0.183
CGAGTAGC | -0.0476
AATCTAGG | 0.171
ATTTGGAA | 0.102
ACGGAAGG | -0.162
CAACTAGC | 0.214
AACGTGGA | 0.103
ACTAGATC | 0.335
CTATACTA | 0.301
ACTATAGC | 0.207
CAATACCG | 0.121
CGTAGGCA | -0.0837
AACTATCT | 0.294
ACATGCTA | 0.33

Sequence | binding signal [E-score]
AGTAGATC | 0.323
ACAACTAT | 0.321
TAAGTCAA | -0.0154
ACTACTAG | 0.361
AGCTAGTA | 0.336
AGTATCTA | 0.351
GAACTAGA | 0.335
AACTCTCT | 0.0603
GAGAACTA | 0.242
AATGATGA | 0.00727
AGAAACTC | 0.0994
ACAACCAA | 0.0769
CATTACTA | 0.32
CAAGTAGA | 0.303
CTCACATC | -0.132
AGCTACAC | 0.169
CCTATGTA | 0.302
AAACTCCG | 0.115
ACTGAAGT | 0.155
AATCTACG | 0.36
AGCTACAT | 0.368
ATATACAT | 0.288
ATATACTC | 0.293
AAGGCGCT | -0.115
GACAACAA | -0.114

Sequence | binding signal [E-score]
AACTTATC | 0.168
GTATATCA | 0.216
GCGTAAAA | 0.139
GCTATCCA | 0.0235
CTATATCA | 0.185
AAAAGTAG | 0.344
ACTATAGA | 0.241
AATATGTA | 0.375
CTCCCATC | -0.161
ATGGTATC | 0.0289
ATAGTTGG | 0.00189
ATACTACG | 0.273
ATAAATAG | 0.252
GAATTATA | 0.24
ATCGCCGC | -0.0266
GTATAGAA | 0.278
AGTGGTAC | 0.202
CACTAAAA | 0.299
ACTCCAAA | -0.0283
ACGTATAT | 0.373
CGTAGATA | 0.21
ATGATAGC | 0.15
AAAAACTC | 0.113
GATAATAA | 0.174
AATACTAC | 0.383

Sequence | binding signal [E-score]
ACATATAT | 0.4
CATATATC | 0.279
ACTACTTA | 0.415
CATTTGCA | 0.157
GCATCAAC | 0.0173
CTTACTAC | 0.171
AAGGTAGT | 0.33
AAAAGAGA | 0.147
CGAGTCTA | -0.0403
ATATAGAC | -0.00572
CGCTACTA | 0.326
ACTAATAG | 0.292
ACTTGTTC | 0.195
AACATCTT | 0.0861
ATATAAAA | 0.338
GCTACTCA | 0.0267
GCTATCTA | 0.333
AAGCACAA | 0.035
CTTTGTAC | 0.249
GCTATGTA | 0.226
ACGCGCTC | -0.0411
TACGTATA | 0.349
CCAAACCA | -0.102
GAGCTACA | 0.151
ATATGTTA | 0.331

Sequence | binding signal [E-score]
AGCAATTA | 0.303
AGATACCG | 0.171
ATGCCCAC | -0.129
ACCTACCG | 0.148
AAAGTTCG | 0.0847
AATTACCC | 0.185
ATTATGAG | -0.00845
ATTTTATA | 0.385
ATGTAGGA | 0.201
ATATAATC | 0.201
TACCGATA | 0.339
ATTATATG | 0.223
TGTAAACA | 0.079
ATCTCTAC | 0.118
CTGGAGGA | -0.0909
TAGATAAA | 0.292
AGTAGAAT | 0.422
AATAGTAC | 0.293
CTATAAAC | 0.291
AGAAATAC | 0.311
AACACATG | 0.0194
CGTAACAG | 0.131
